Experiments:
Conditions in all cases: concentration: 1 μM, replicates: in singlicate; n = 1
TSSK3 = tested on: TSSK3
TTK = tested on: TTK
TXK = tested on: TXK
[1] = tested on: TYK2(JH1domain-catalytic)
[2] = tested on: TYK2(JH2domain-pseudokinase)
TYRO3 = tested on: TYRO3
ULK1 = tested on: ULK1
ULK2 = tested on: ULK2
ULK3 = tested on: ULK3
VEGFR2 = tested on: T1, VEGFR2
T1 construct: gene KDR

VPS34 = tested on: T2, VPS34
T2 construct: gene PIK3C3

VRK2 = tested on: VRK2
WEE1 = tested on: WEE1
WEE2 = tested on: WEE2
WNK1 = tested on: WNK1
WNK2 = tested on: WNK2
WNK3 = tested on: WNK3
WNK4 = tested on: WNK4
YANK1 = tested on: T3, YANK1
T3 construct: gene STK32A

YANK2 = tested on: T4, YANK2
T4 construct: gene STK32B
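Also: KINOMEscan kinase panel screen.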

Structure (SMILES) | %Inh (TSSK3) | %Inh (TTK) | %Inh (TXK) | %Inh [1] | %Inh [2] | %Inh (TYRO3) | %Inh (ULK1) | %Inh (ULK2) | %Inh (ULK3) | %Inh (VEGFR2) | %Inh (VPS34) | %Inh (VRK2) | %Inh (WEE1) | %Inh (WEE2) | %Inh (WNK1) | %Inh (WNK2) | %Inh (WNK3) | %Inh (WNK4) | %Inh (YANK1) | %Inh (YANK2)
O=C(Nc1cccc(-c2nn3ncccc3c2-c2ccnc(Nc3cccc(C(F)(F)F)c3)n2)c1)c1c(F)cccc1F [GSK299495] | 18% | 6% | 76% | 22% | 39% | 87% | 0% | 0% | 7% | 29% | 0% | 20% | 2% | 24% | 15% | 0% | 44% | 27% | 0% | 15%
c1ccc(-c2n[nH]cc2-c2ccnc3ccccc23)nc1 [GW271431] | 22% | 4% | 4% | 17% | 10% | 0% | 0% | 0% | 1% | 12% | 20% | 0% | 9% | 2% | 7% | 11% | 15% | 0% | 19% | 4%
NCC(NC(=O)c1cc(-c2cn[nH]c2)c(-c2ccnc3[nH]ccc23)s1)c1ccccc1.O=C(O)C(F)(F)F.O=C(O)C(F)(F)F (centres unmarked) [GSK1325775] | 23% | 14% | 10% | 49% | 31% | 0% | 18% | 7% | 14% | 18% | 59% | 0% | 0% | 0% | 6% | 9% | 21% | 24% | 15% | 0%
CSc1ccc(-c2cc3ncnc(SCC(=O)O)c3s2)cc1 | 0% | 0% | 0% | 0% | 0% | 0% | 0% | 8% | 0% | 0% | 31% | 0% | 0% | 15% | 0% | 0% | 0% | 0% | 0% | 0%
CCCCCc1nc2c(N)ncnc2n1CCCCC [SKF-97255] | 0% | 0% | 12% | 7% | 9% | 0% | 12% | 12% | 11% | 0% | 0% | 0% | 0% | 3% | 7% | 0% | 0% | 0% | 0% | 12%
Cc1cccc(-c2nc(-c3ccc(S(C)(=O)=O)cc3)sc2-c2ccncc2)c1 | 0% | 20% | 0% | 2% | 3% | 0% | 0% | 0% | 0% | 0% | 12% | 0% | 0% | 7% | 0% | 0% | 0% | 0% | 0% | 23%
N#Cc1ccc(-c2cc(-c3c[nH]nc3-c3ccccn3)ccn2)cc1 [GW693028] | 8% | 3% | 6% | 1% | 28% | 24% | 6% | 0% | 6% | 0% | 0% | 13% | 2% | 0% | 7% | 15% | 30% | 30% | 15% | 7%
NS(=O)(=O)c1cccc(-c2ccc3nccc(-c4cccc(S(N)(=O)=O)c4)c3c2)c1 [GW867253] | 0% | 0% | 5% | 0% | 39% | 0% | 12% | 81% | 18% | 4% | 78% | 12% | 0% | 0% | 7% | 0% | 0% | 0% | 0% | 0%
Cc1cn2c(=O)cc(N3CCOCC3)nc2n1Cc1cccc(Cl)c1Cl [GSK2334006] | 29% | 0% | 8% | 19% | 18% | 7% | 0% | 0% | 7% | 8% | 96.7% | 0% | 20% | 16% | 0% | 19% | 27% | 0% | 23% | 0%
COCCNC(=O)c1ccc(-c2cc(C(=O)NC3CC3)cc(F)c2C)cc1 [GW868318] | 24% | 0% | 18% | 9% | 33% | 21% | 46% | 37% | 47% | 16% | 9% | 37% | 3% | 5% | 31% | 0% | 23% | 21% | 1% | 25%

From PMC5540273 (PLoS ONE, 2017)
